From PubChem BioAssay (NCATS)
Inconclusive results are not listed. Active and inactive are the calls of the source. Unless noted, calls come from the whole dose curve; as a rule, active = well fitted cell-killing curve with a large enough effect; inconclusive = small, poorly fitted or top-dose-only effect; inactive = flat fitted curve, though single readings scatter.

Assays:
[1] = Cell Viability - LYMP2-021 (AID 974);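 note: compound exposure lasts 24 hours at 37 °C; % is set by controls: 0 for no effect and ±100 for the full control effect; nearly all actives have a fitted effect of over 55% in size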
Method in brief: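 Human lymphoblastoid LYMP2-021 cells, 2500/well in complete medium, treated 24 hours at 37 C. Intracellular ATP by CellTiter-Glo luminescence (30 min, RT); AC50 from Hill fits of concentration-response.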

[2] = Cell Viability - LYMP2-025 (AID 976);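 note: series mostly up to about 92 µM; plate controls were DMSO only for no effect and tetraoctylammonium bromide control for full effect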
Method in brief: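 Human lymphoblastoid LYMP2-025 cells, 2500/well, exposed 24 h at 37 C in complete medium in 1536-well qHTS. Viability as cellular ATP by CellTiter-Glo luminescence; AC50 from Hill fits of concentration-response data.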

[3] = Cell Viability - LYMP2-002 (AID 977);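 note: series mostly up to about 92 µM; plate controls were DMSO only for no effect and 92 µM tetraoctylammonium bromide for full effect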
Method in brief: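 Luminescent ATP readout (CellTiter-Glo, 30 min room temperature) after 24 h compound exposure at 37 C of a human lymphoblastoid line, 2500 cells/well. AC50 values derived by standard Hill fitting of qHTS concentration-response data.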

[4] = Cell Viability - LYMP2-006 (AID 978); note: series mostly up to about 92 µM; % is set by controls: 0 for no effect and ±100 for the full control effect; nearly all actives have a fitted effect of over 60% in size
Method in brief: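 In this cytotoxicity screen, the human lymphoblastoid line grew in complete medium with test compounds for 24 hr at 37 C. Cellular ATP served as the viability signal.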

[5] = Cell Viability - LYMP2-007 (AID 979);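 note: cells exposed to compound for 24 h before reading; 0% = DMSO only and the negative end = 92 µM tetraoctylammonium bromide; nearly all actives have a fitted effect of over 60% in size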
Method in brief: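 Human lymphoblastoid LYMP2-007 cells (2500/well) preincubated 5 h at 37 C, then treated 24 h at 37 C in complete medium. Viability by CellTiter-Glo ATP luminescence after 30 min at room temperature; AC50 from Hill fits.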

[6] = Cell Viability - LYMP2-008 (AID 980); note: % is set by controls: 0 for no effect and ±100 for the full control effect; nearly all actives have a fitted effect of over 60% in size
Method in brief: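 LYMP2-008 lymphoblastoid cells (2500/well) plated 5 h, then treated 24 h at 37 C in complete medium. Viability read as intracellular ATP by CellTiter-Glo luminescence after 30 min at room temperature; AC50 from Hill fits.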

[7] = Cell Viability - LYMP2-010 (AID 981); note: % is set by controls: 0 for no effect and ±100 for the full control effect; nearly all actives have a fitted effect of over 55% in size
Method in brief: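 Human lymphoblastoid LYMP2-010 cells (2500/well) treated 24 h at 37 C in complete medium; viability read as intracellular ATP by CellTiter-Glo luminescence. AC50 from Hill fits of concentration-response data; tetraoctylammonium bromide positive control.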

[8] = Cell Viability - LYMP2-012 (AID 982);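 note: cellular ATP by luciferase luminescence where a drop means cytotoxicity; cells exposed to compound for one day before reading; 0% = DMSO only and full loss = 92 µM tetraoctylammonium bromide; nearly all actives have a fitted effect of over 55% in size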
[9] = Cell Viability - LYMP2-016 (AID 984); note: % is set by controls: 0 for no effect and ±100 for the full control effect; nearly all actives have a fitted effect of over 55% in size
Method in brief: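 Concentration-dependent ATP depletion measured in LYMP2-016 lymphoblastoid cells, 24 h, 37 C; luciferase-based luminescent detection; Hill-equation AC50.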

[10] = Cell Viability - LYMP2-018 (AID 985);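 note: compound exposure lasted 24 hr at 37 °C; plate controls were DMSO only for no effect and tetraoctylammonium bromide at 92 µM for full effect; nearly all actives have a fitted effect of over 50% in size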
Method in brief: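 Human lymphoblastoid LYMP2-018 cells, 2500/well, settled 5 hr at 37 C then exposed to compound 24 hr at 37 C; intracellular ATP measured by CellTiter-Glo luminescence. AC50 from Hill-equation concentration-response fits.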

[11] = Cell Viability - LYMP2-020 (AID 986)
Method in brief: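 Human lymphoblastoid LYMP2-020 cells (2500/well) preincubated 5 h at 37 C, then treated 24 h at 37 C. Viability measured as intracellular ATP by CellTiter-Glo luminescence after 30 min at room temperature; AC50 from Hill fits.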

[12] = Cell Viability - LYMP2-022 (AID 987)
Method in brief: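 LYMP2-022 lymphoblastoid cells (2500/well, complete medium) were treated with compounds for 24 hours at 37 C; intracellular ATP was then read by CellTiter-Glo luminescence after 30 min at room temperature. AC50 values were derived from Hill-equation fits.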

[13] = Cell Viability - LYMP2-024 (AID 988);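 note: plate controls were DMSO only for no effect and 92 µM tetraoctylammonium bromide for full effect; nearly all actives have a fitted effect of over 60% in size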
Method in brief: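 Human lymphoblastoid LYMP2-024 cells (2500/well) rested 5 hr, then treated with compound for 24 hr at 37 C in complete medium. Viability was measured as intracellular ATP by CellTiter-Glo luminescence. AC50 values came from Hill-equation fits.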

[14] = Cell Viability - LYMP2-026 (AID 989); note: % is set by controls: 0 for no effect and ±100 for the full control effect; nearly all actives have a fitted effect of over 50% in size
Method in brief: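 Human lymphoblastoid LYMP2-026 cells, 2500/well, exposed to compound 24 h at 37 C in complete medium. Viability as intracellular ATP by CellTiter-Glo luminescence; AC50 from Hill fits of qHTS concentration-response.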

[15] = Cell Viability - LYMP1-002 - Assay at 40 hr (AID 994)
Method in brief: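 LYMP1-002 human lymphoblastoid cells (2500/well, complete medium) were treated with compounds for 40 hr at 37 C. Intracellular ATP was measured by CellTiter-Glo luminescence, and AC50 values came from Hill-equation fits of concentration-response data; tetraoctylammonium bromide was the positive control.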

[16] = qHTS Assay for Identification of Small Molecule Inducers of Hypoxia Response (AID 2120; active = well fitted curve in the direction sought with a large enough effect in the signal ratio, with a control signal flat, not every such curve was filed as active; the % refers to the signal ratio; note: 0% is about no effect)
Method in brief: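 HRE-bla ME-180 cells in Opti-MEM with 0.5% dialyzed FBS, pre-plated 4-5 h, then compound titration for 17 h at 37 degrees Celsius. CCF4 loaded 2.5 h at room temperature; 460/530 nm ratio gave %Activity and AC50 for induction.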

[17] = biological target: Estrogen receptor (Homo sapiens) (UniProt P03372); experiment: qHTS assay for small molecule antagonists of estrogen receptor alpha signaling (AID 588513; active = well fitted curve in the direction sought with a large enough effect in the signal ratio, with a control signal flat, not every such curve was filed as active; the % refers to the signal ratio; note: % is set by controls: 0 for no effect and ±100 for the full control effect)
Method in brief: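 Antagonist-mode qHTS in ER-alpha-UAS-bla HEK 293 cells: compound titration, 0.5nM estradiol for 18 h, CCF4 fluorescence, Hill-derived IC50.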

[18] = biological target: Glucocorticoid receptor (Homo sapiens) (UniProt P04150); experiment: qHTS assay for small molecule agonists of glucocorticoid receptor signaling (AID 588532; active = well fitted curve in the direction sought with a large enough effect in the signal ratio, with a control signal flat; the % refers to the signal ratio;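 note: 100% = dexamethasone at 0.1 µM and 0% = DMSO only wells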); conditions: HeLa MMTV-bla, beta-lactamase ratio, agonist, 18 h; stronger effect = higher value; percent of dexamethasone control, DMSO zero
Method in brief: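 Titration series, up to 92 uM, applied to GRE-bla HeLa cells for 18 h at 37 C. Detection by CCF4 FRET substrate after 2 h at RT.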

[19] = biological target: Glucocorticoid receptor (Homo sapiens) (UniProt P04150); experiment: qHTS assay for small molecule antagonists of glucocorticoid receptor signaling (AID 588533; active = well fitted inhibition curve with a large enough effect in the signal ratio, with a control signal flat, not every such curve was filed as active; the % refers to the signal ratio;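 note: cells stimulated with 2 nM dexamethasone as agonist; % is set by controls: 0 for no effect and ±100 for the full control effect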)
Method in brief: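 Antagonist-mode qHTS: compound titrations added to GRE-bla HeLa cells, then dexamethasone 2 nM final; 18 h, 37 C. CCF4 FRET fluorescence normalized to dexamethasone and DMSO; IC50 from Hill fit.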

[20] = biological target: Peroxisome proliferator-activated receptor gamma (Homo sapiens) (UniProt P37231); experiment: qHTS assay for small molecule agonists of peroxisome proliferator-activated receptor gamma signaling (AID 588536; active = well fitted curve in the direction sought with a large enough effect in the signal ratio, with a control signal flat, not every such curve was filed as active; the % refers to the signal ratio;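 note: 0% = DMSO basal wells and 100% = rosiglitazone at 2 µM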)
Method in brief: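 Ratiometric blue/green fluorescence (405 nm excitation; 460 and 530 nm emission) from CCF4-loaded HEK293 reporter cells serves as signal. Exposure to test compounds lasts 16 h at 37 C in medium containing 1% charcoal/dextran-treated serum.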

[21] = biological target: Peroxisome proliferator-activated receptor gamma (Homo sapiens) (UniProt P37231); experiment: qHTS assay for small molecule antagonists of peroxisome proliferator-activated receptor gamma signaling (AID 588537; active = well fitted inhibition curve with a large enough effect in the signal ratio, with a control signal flat, not every such curve was filed as active; the % refers to the signal ratio;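 note: reporter cells co-stimulated with 50 nM rosiglitazone agonist during compound treatment; % of control where 0% means no effect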)
Method in brief: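 We seeded GeneBLAzer HEK293 reporter cells at 3000 per well, allowed 6-6.5 h attachment at 37 C, then co-treated with test compound titrations and 50 nM rosiglitazone overnight (16 h). Inhibition was quantified from 460/530 nm emission ratios.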

Sequence of Glucocorticoid receptor (Homo sapiens) (P04150 whole entry, looked up): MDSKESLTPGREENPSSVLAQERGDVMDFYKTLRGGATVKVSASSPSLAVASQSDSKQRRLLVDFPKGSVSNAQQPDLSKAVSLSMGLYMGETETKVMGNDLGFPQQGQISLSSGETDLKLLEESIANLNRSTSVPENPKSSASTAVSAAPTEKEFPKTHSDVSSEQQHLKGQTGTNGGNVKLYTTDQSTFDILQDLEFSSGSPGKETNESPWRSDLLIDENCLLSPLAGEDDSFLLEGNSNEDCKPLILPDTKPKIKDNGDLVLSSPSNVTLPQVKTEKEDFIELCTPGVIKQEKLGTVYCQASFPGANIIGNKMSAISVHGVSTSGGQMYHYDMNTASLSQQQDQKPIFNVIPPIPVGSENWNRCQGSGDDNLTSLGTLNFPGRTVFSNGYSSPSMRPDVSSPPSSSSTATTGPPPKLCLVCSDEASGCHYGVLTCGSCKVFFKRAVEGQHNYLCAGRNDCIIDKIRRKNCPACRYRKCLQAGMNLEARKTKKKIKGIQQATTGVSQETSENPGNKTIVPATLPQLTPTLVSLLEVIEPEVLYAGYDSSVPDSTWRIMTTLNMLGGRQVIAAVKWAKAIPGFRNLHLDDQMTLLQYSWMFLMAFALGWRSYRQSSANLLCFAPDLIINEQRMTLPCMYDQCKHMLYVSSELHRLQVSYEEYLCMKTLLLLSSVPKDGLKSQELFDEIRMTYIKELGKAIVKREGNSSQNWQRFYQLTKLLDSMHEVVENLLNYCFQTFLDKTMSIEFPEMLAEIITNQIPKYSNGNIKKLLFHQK
Sequence of Peroxisome proliferator-activated receptor gamma (Homo sapiens) (P37231 whole entry, looked up): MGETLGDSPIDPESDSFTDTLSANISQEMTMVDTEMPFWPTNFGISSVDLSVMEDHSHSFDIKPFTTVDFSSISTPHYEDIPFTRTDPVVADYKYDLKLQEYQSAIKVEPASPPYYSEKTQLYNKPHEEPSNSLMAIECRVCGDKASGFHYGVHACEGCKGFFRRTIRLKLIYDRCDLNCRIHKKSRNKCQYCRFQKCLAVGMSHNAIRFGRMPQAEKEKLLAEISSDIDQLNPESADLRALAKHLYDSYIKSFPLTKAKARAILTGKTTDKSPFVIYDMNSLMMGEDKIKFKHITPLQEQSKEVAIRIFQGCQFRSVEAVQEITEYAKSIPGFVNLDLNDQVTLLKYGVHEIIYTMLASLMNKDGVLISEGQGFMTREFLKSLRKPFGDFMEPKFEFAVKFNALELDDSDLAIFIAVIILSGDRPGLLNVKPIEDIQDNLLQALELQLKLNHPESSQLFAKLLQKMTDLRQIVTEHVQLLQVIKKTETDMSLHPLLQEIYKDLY
Sequence of Estrogen receptor (Homo sapiens) (P03372 whole entry, looked up): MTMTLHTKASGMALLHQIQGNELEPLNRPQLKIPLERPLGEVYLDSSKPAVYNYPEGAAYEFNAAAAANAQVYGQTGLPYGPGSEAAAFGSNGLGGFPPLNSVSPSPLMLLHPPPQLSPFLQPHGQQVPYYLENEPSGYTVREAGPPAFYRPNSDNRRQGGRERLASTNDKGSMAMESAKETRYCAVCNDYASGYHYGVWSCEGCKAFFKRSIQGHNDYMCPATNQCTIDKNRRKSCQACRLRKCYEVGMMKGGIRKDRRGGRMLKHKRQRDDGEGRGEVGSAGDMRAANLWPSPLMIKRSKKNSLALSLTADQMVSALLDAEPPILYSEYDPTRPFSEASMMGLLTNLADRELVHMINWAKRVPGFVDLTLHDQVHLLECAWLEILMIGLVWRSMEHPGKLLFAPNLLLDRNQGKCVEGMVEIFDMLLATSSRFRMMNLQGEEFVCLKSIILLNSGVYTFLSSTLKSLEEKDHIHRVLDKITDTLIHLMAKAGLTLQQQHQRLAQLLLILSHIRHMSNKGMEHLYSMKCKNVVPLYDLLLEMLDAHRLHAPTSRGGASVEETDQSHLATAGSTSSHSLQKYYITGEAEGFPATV

O=C1CCc2ccccc2O1
inactive: Potency [1] | Potency [2] | Potency [3] | Potency [4] | Potency [5] | Potency [6] | Potency [7] | Potency [8] | Potency [9] | Potency [10] | Potency [11] | Potency [12] | Potency [13] | Potency [14] | Potency [15] | outcome [16] | Potency [17] | activation [18] -2.22% | Potency [19] | outcome [20] | outcome [21]
